Screening data as filed in PubChem BioAssay.
Rows were chosen to be rich in hits. Some 7.3% of all compounds tested hit in one or more screens of this group.
IP6K1 inh: blocks human inositol hexakisphosphate kinase 1 | Q92551 | activity change, % (series mostly up to about 58 µM) | IP6K1 kinase, ADP-Glo luminescence, 2 h; hits give low values | 0.81% of 140,000 active; in the data active = activity change below about -25%
Target sequence (Q92551 whole entry, looked up): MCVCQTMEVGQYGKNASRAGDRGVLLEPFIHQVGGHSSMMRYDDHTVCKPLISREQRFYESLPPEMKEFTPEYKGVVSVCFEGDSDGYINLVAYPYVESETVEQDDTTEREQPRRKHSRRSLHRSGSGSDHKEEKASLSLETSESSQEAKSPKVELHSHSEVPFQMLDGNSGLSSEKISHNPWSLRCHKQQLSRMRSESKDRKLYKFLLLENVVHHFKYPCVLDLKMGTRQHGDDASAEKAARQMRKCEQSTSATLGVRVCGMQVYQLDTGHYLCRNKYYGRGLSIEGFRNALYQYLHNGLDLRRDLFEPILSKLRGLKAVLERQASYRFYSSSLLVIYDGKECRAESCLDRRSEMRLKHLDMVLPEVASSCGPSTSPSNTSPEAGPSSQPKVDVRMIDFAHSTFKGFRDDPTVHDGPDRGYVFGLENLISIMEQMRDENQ
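ADP-Glo luminescence measures ADP made by human IP6K1 during a 2 h RT reaction with ATP/IP6 (mix at 1.3 mM/130 uM); top library doses 57.5 and 19.1 uM final.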
SNCA expr inhib: SNCA gene expression inhibition; 0.17% of 140,000 active; HEK-293 SNCA-luciferase knock-in, luminescence, 24 h; Potency, µM (series often up to 57.2 µM), for the others: top-dose activity change, negative = inhibition, usual class: inhibitors;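 also: potency is read from the fitted curve at half-maximal effect; plate controls were DMSO cells for no effect and cell-free wells for full effect; nearly all actives have a fitted effect of over 45% in size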
FLuc inh: blocks purified firefly luciferase enzyme activity | P08659 | Potency, µM (series often up to 115 µM), hits mostly inhibitors | 2.5% of 76,000 active | purified P. pyralis luciferase, luminescence, biochemical; also: potency is read from the fitted curve at half-maximal effect; nearly all actives have a fitted effect of over 65% in size
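FLuc 10nM, D-luciferin 10uM, ATP 10uM, Mg acetate 10mM, Tris acetate pH 7.5, Tween/BSA; cpd qHTS; enzyme added last; CCD luminescence.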
HEK293 tox: kills HEK 293 cells. HEK 293 viability, ATP luminescence (CellTiter-Glo), 48-72 h. Potency, µM (top dose mostly 115 µM), for the others: at the highest dose activity change, negative = cytotoxicity, actives largely listed as inhibitors. 6.6% of 94,000 active. AID 1345083; also: potency is read from the fitted curve at half-maximal effect; nearly all actives have a fitted effect of over 60% in size
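Read-out: CellTiter-Glo ATP luminescence. Cells: HEK 293, 250 cells/well. Exposure: 48 or 72 hr, 37 degree Celsius.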
HEK293 viab: reduces viability of HEK-293 SNCA reporter cells | HEK-293-SNCA-luc viability, GF-AFC fluorescence, 24 h | Potency, µM (top dose mostly 57.1 µM), for inactives: at the highest dose activity change, negative = cytotoxicity, hits mostly cytotoxic | 0.12% of 150,000 active | AID 1671193;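 also: potency is read from the fitted curve at half-maximal effect; 0% = DMSO-treated cells and -100% = medium-only wells without cells; nearly all actives have a fitted effect of over 30% in size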
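HEK-293-SNCA-luc cells (1500/well) plated 24 h, then exposed 24 h to a dilution series; GF-AFC added 30 min at 37C, fluorescence 405/540 nm; normalised to medium-only and DMSO wells, Hill fit.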
NIH3T3 tox: cytotoxic compounds in NIH 3T3 cells; NIH 3T3 viability, CellTiter-Glo ATP luminescence, 48-72 h; 4.3% of 94,000 active; Potency, µM (highest dose often 96.7 µM), without a hit: top-dose activity change, negative = cytotoxicity, most hits filed as inhibitors; also: potency is read from the fitted curve at half-maximal effect; nearly all actives have a fitted effect of over 55% in size
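Cytotoxicity is measured as loss of cellular ATP: NIH 3T3 cells (400/well) are exposed to compound for 48 or 72 hr at 37 °C, then CellTiter-Glo luminescence is imaged after 10 min at room temperature.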
Starred values were filed as active, the others as inactive; i = inactive; ? = inconclusive; / = no result given; [ ] = dose if it differs, or a comment. Unless noted, calls follow the shape of the dose curve; as a rule, active = well fitted curve in the direction sought with a large enough effect; inconclusive = small, poorly fitted or top-dose-only effect, or another doubt; inactive = no such curve, though single readings can be large; an effect the other way counts as inactive or inconclusive. Unless noted, % is scaled to controls: 0 for no effect and ±100 for the full control effect.

SMILES | IP6K1 inh | SNCA expr inhib | FLuc inh | HEK293 tox | HEK293 viab | NIH3T3 tox
COC(=O)c1ccc2nc(C[C@@H]3C[C@@H](C(C)C)[C@H](CNC(=O)CCC(=O)O)C=C3C)[nH]c2c1 | 11 | -2% | i | -13% | -4% | -9%
CCC1Oc2ccc(NC(=O)Cc3ccccc3)cc2CN(Cc2cccc(OC)c2)C1=O (centres undefined) | 0 | ? | i | ? | -5% | ?
CCCN1C(=O)CCc2cc(NC(=O)c3cccc(N(C)C)c3)ccc21 | -4 | 14% | ? | ? | 3% | -26%
CC(C)(C)CC(=O)N1CCN2C(=O)c3cc(-c4ccc(Cl)cc4)ccc3NC(=O)[C@H]2C1 | -1 | ? | i | 40µM* | -23% | ?
O=C(Cc1c[nH]c2ncc(-c3cccc(F)c3)cc12)NCc1cccnc1 | -3 | -27%[87.6 µM] | i | 71µM* | -14%[87.6 µM] | ?
COc1cccc(CN2CCC(Oc3ccccc3-c3nc(-c4ccncc4)no3)C2)c1 (centres undefined) | -9 | 66% | i | ? | -18% | 25µM*
N#Cc1cccc(C(=O)N2CCC(N3C[C@H](Oc4ccccc4)[C@@H]3c3ccncc3)CC2)c1 | 8 | 6% | / | ? | ? | ?
O=C(Nc1cccc(-c2ccc(N3CCOCC3)nn2)c1)Nc1ccc(F)cc1F | -13 | 8% | 2µM* | ? | -7% | ?
COC(C)(C)C(=O)N1CCN(c2nc(-c3ccccc3)nc3c2CCC3)CC1 | 1 | 14% | i | 79µM* | -10% | -16%
CCN1CC2(CCC1=O)CCN(C(=O)c1ccc(OC)c(Cl)c1)CC2 | 10 | -11% | i | -20% | 6% | -12%
COc1ccccc1NC(=O)Nc1cccc(-c2ccc(N3CCCCC3)nn2)c1 | -12 | -51% | 0.71µM* | ? | 0% | ?
CC1CCN(C(=O)C[C@@H]2c3nc(NC(=O)c4cccc(F)c4)sc3C[C@@H]3[C@](C)(CO)[C@H](O)CC[C@]32C)CC1 | 3 | -17% | i | ? | -7% | ?
COc1ccc(C(=O)NC2CCN(c3cc(-c4ccccc4)[nH]n3)C2)c(OC)c1 (centres undefined) | 7 | -11% | i | 7% | -11% | -11%
COc1ccc(C(=O)N2CCN(c3nccc(Nc4ccccc4F)n3)CC2)cc1 | 9 | -8% | / | ? | -19%[12.5 µM] | ?
O=C(Nc1cnc(-c2ccc(Cl)cc2)nc1)c1cccc(F)c1 | 1 | 186% | 7.9µM* | ? | -1% | -4%
CN(Cc1cccnc1)c1ccc2ncc(Nc3cc(F)cc(N4CCOCC4)c3)n2n1 | -5 | -25%[87.6 µM] | i | ? | 0%[87.6 µM] | 28µM*
O=C(Nc1cccc(Br)c1)c1cnc(-c2ccccc2)nc1-c1ccncc1 | 6 | ? | i | 40µM* | -20% | ?
CO[C@H]1C(=O)N(C(C)C)[C@H]1C1CCN(C(=O)Cn2nc(C(F)(F)F)cc2C)CC1 | 7 | 144% | 35µM* | i | 9% | i
Cc1ccc([S+](=O)([O-])c2nnn3c2nc(NCc2ccncc2)c2ccccc23)cc1 | -2 | -13% | / | -10% | 6% | i
Cc1nc(-c2c3n(c(=O)n(CC(=O)Nc4cccc(F)c4)c2=O)CCCCC3)no1 | 28 | 3% | i | 0% | -9% | 4%
COc1ccc(C(=O)NC2CCN(c3cc(-c4ccc(OC)cc4)[nH]n3)CC2)cc1 | 15 | 11% | i | ? | -10% | ?
Cc1cccc(C(=O)NCCc2ncc(C)n2C2CC2)c1 | 7 | 32% | i | ? | 2% | -6%
O=C(Nc1ccc2c(N3CCOCC3)ncnc2c1)c1cccc(Br)c1 | 29 | 39% | i | 63µM* | -22% | ?
C(Cc1noc(C2CNC2)n1)OCC1CC1 | 2 | ? | i | 11µM* | ? | 16µM*
Cn1ncc2c(C(=O)NCc3ccc(Cl)cc3)cc(-c3cccc(F)c3)nc21 | 15 | / | / | 40µM* | / | 32µM*
